# In all, about 310,000 compounds went through this assay and about 14,000 (4.5%) showed an effect of 50% or more. Effects have a minus sign here. Shown is part of a subset that was picked to be rich in strong results.
# Target: human ether-à-go-go-related gene (hERG) potassium channel (human, UniProt Q12809)
# Assay: primary screen, population patch clamp on CHO cells stably expressing hERG; higher = less effect of the substance
# 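Note: peak tail current of the secondary pulse compared with the same well before compound.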
# human ether-à-go-go-related gene (hERG) potassium channel, sequence (Q12809 whole entry, looked up): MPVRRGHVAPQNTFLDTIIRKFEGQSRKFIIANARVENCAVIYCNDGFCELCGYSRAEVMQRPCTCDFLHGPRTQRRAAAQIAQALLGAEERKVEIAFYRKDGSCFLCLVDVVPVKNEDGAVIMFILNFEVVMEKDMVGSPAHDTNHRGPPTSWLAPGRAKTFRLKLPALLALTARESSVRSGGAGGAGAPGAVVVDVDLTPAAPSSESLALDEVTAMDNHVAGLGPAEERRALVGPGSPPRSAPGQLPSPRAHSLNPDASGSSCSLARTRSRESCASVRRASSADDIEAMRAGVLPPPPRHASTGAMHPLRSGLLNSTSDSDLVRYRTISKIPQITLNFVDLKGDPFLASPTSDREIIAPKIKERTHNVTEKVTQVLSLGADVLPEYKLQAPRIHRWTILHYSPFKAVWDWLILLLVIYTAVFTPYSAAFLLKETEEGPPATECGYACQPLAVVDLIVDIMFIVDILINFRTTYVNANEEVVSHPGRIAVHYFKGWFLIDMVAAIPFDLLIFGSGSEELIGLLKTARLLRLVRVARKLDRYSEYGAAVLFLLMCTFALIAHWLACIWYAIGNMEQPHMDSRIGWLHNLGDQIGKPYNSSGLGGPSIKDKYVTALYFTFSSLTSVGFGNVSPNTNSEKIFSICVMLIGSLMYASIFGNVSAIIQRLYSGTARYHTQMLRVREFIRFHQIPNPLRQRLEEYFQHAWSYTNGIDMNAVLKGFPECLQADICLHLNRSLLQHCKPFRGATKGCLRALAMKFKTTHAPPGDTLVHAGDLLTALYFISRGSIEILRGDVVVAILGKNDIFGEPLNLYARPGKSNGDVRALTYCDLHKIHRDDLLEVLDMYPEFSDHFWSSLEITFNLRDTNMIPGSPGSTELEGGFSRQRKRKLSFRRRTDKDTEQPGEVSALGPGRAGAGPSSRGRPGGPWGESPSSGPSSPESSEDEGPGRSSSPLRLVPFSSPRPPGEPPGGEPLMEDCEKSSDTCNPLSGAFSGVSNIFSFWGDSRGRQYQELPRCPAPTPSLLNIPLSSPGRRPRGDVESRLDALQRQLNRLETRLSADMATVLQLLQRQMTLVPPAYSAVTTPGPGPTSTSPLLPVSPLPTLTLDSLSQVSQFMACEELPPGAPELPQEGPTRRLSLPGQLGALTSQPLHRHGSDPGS
row,Structure (SMILES),"hERG current change (%, negative = inhibition) at 10uM [%]"
1,CCOc1cc(/C=C/C(=O)N(CC)CC(=O)NCc2cccs2)cc(Cl)c1OC,-27.7
2,COCC(=O)Nc1ccc(C(C)C)cc1,-1.68
3,CCCCNC(=O)CCC(=O)N1CCN(C(c2ccccc2)c2ccccc2)CC1.Cl,-7.34
4,Cn1c(CNc2ccccc2)nc2ccccc21,4.27
5,CC(=NCC1CCCO1)C1=C(O)CC(C)(C)CC1=O (centres unmarked),-5.04
6,COc1ccc2c(COC(=O)CNC(=O)C34CC5CC(CC(C5)C3)C4)cc(=O)oc2c1,-31.4
7,COCCN(C(=O)CSc1nc2ccc(Cl)cc2[nH]1)c1c(N)n(Cc2ccccc2)c(=O)[nH]c1=O,-7.02
8,O=C(c1ccc2c(c1)N(Cc1ccc(F)cc1)CCS2)N1CCOCC1,-23.3
9,O=C(NCCC1=CCCCC1)c1ccc([N+](=O)[O-])cc1,-14.9
10,Cc1onc(-c2ccccc2Cl)c1C(=O)Nc1ccc(OCC(=O)N2CCOCC2)cc1,-3.95
11,CC(c1ccccc1)N1C(=O)/C(=C/c2ccncc2)SC1=S (centres unmarked),3.24
12,COC(=O)c1ccc(N=C(c2ccccc2)c2c(O)n(C)c(=O)n(C)c2=O)cc1,6.79
13,COc1cc2c(cc1OC)C(C)N(S(=O)(=O)c1ccc(C)cc1)CC2 (centres unmarked),-15
14,COc1ccccc1CCCNC(=O)C1CCC(=O)N(CCCN2CCCC2=O)C1 (centres unmarked),14
15,CCOc1ccc(CC2CC(=O)NC2=O)cc1 (centres unmarked),12.5
16,Cc1cc2c(cc1C)C(c1cc(Br)ccc1F)CC(=O)N2 (centres unmarked),8.78
17,O=C1C2CCCN2C(=O)N1CCCCN1CCN(c2cccc(Cl)c2)CC1 (centres unmarked),-65.6
18,CC1CCCCN1CC(=O)Nc1ccc2c(c1)OCO2.O=C(O)C(=O)O (centres unmarked),-20.1
19,O=C(COC(=O)c1ccc(Br)o1)Nc1cccc(S(=O)(=O)N2CCCCCC2)c1,-14.9
20,COc1ccc(NC(=O)c2ccccc2[N+](=O)[O-])cc1,9.48
21,Cc1cc(C)cc(OCC(O)CN2CCC(CN3C(=O)c4cccc5cccc(c45)C3=O)CC2)c1.Cl (centres unmarked),-70
22,Cc1nc(C)c(C(=O)N2CCCC(C(=O)c3ccc(Cl)cc3C)C2)s1 (centres unmarked),-23

row,Structure (SMILES),"hERG current change (%, negative = inhibition) at 10uM [%]"
1,CC1Sc2ccc(S(=O)(=O)NCc3ccccc3)cc2NC1=O (centres unmarked),1.74
2,COc1ccc(OC)c(CN2CCN(c3ccccc3OC)CC2)c1,-32.7
3,O=C1/C(=N\S(=O)(=O)c2cccs2)C([n+]2ccc(CCCc3ccccc3)cc2)=C([O-])c2ccccc21,-70.5
4,O=C(NC(CC(=O)N1CCN(c2ccc([N+](=O)[O-])cc2)CC1)c1ccccc1)c1ccccc1Cl (centres unmarked),-85.3
5,CCc1cccc2c(C(=O)CN3C(=O)NC4(CCc5ccccc54)C3=O)c[nH]c12 (centres unmarked),10.4
6,Cc1ccc(-c2csc(N3CCN(c4cc5c(cc4Cl)nc(-c4ccncc4)n5CCN4CCCCC4)CC3)n2)cc1,10.5
7,COc1cc(C)c(/C=C(\C#N)C(=O)Nc2ccc(C)cc2)cc1C(C)C,11.1
8,COc1ccc(N2CCN(C(CNC(=O)COc3ccccc3)c3ccco3)CC2)cc1 (centres unmarked),-67
9,CCc1cc2c(N3CCN(c4ccccc4)CC3)ncnc2s1,-43.5
10,Cc1cccc(OCC(=O)N2CCN(Cc3ccc4c(c3)OCO4)CC2)c1.O=C(O)C(=O)O,-16.7
11,O=C(C1CCN(c2nnc(-n3cccc3)s2)CC1)N1CCN(c2cccc(C(F)(F)F)c2)CC1,-22.8
12,CCOC(=O)C1CCCN(Cc2cccc(Cl)c2)C1 (centres unmarked),-8.02
13,O=C(CN(Cc1ccc(Br)cc1)S(=O)(=O)c1ccccc1)NCc1ccncc1,-68.8
14,CCNC(=S)N1CCN(c2ccc([N+](=O)[O-])cc2)CC1,-64.5
15,O=C(CC1C(=O)NCCN1CC1CCCCC1)NCc1ccc(F)cc1 (centres unmarked),-20.3
16,COc1ccc2c(c1)nc(SCC(=O)C(C)(C)C)n2C,-2.82
17,CCCCN(C1CCS(=O)(=O)C1)S(=O)(=O)c1cccs1 (centres unmarked),-7.11
18,N=C1/C(=C/c2coc3ccccc3c2=O)C(=O)N=C2SC(c3ccco3)=NN12,12.8
19,CCCCCCn1c(O)c(C(C)=NC)c(=O)[nH]c1=O,1.56
20,O=C(CSc1nnc(CNc2ccc(F)cc2)o1)N1CCCc2ccccc21,2.24
21,CC1=NN(C(N)=S)C(=O)C1N=Nc1ccccc1Cl (centres unmarked),20.2
22,O=C(CC1C(=O)NCCN1CC1CCCCC1)NCCc1ccc(F)cc1 (centres unmarked),-51.6

# Reference: paper PMC4336329 (PLoS ONE, 2015)
